# Compound activity deposited in PubChem BioAssay by several laboratories.
# DAX1 inh-1 – DAX1 (NR0B1) inhibitors, primary screen, cell-based, HEK293, Gal4-DAX1, luciferase luminescence | 340,000 compounds, 0.99% hits | inhibition, % at 6.75 µM | Nuclear receptor subfamily 0 group B member 1 (Homo sapiens), P51843 | HEK293 Gal4-DAX1 luciferase reporter;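 active means inhibition above the mean over all tested compounds plus 3 SD, cut at about 4.2% in these data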;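 further: inhibition shows as a rise in luminescence from relieved DAX1 repression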
# Target sequence (P51843 207-470 limits assumed): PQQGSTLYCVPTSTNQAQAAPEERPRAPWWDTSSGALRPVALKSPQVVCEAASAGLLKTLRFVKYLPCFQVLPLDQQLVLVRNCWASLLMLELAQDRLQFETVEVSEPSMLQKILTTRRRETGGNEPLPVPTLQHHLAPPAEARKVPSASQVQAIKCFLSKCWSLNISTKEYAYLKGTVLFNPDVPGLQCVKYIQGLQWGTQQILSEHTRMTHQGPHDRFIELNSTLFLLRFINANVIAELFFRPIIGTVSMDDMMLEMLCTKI
# PolyA inh – polyadenylation inhibitors in yeast reporter cells, primary screen, luminescence, S. cerevisiae | 300,000 compounds, 0.02% hits | S. cerevisiae SKY197-pL101 polyadenylation reporter, beta-gal luminescence; efflux-impaired pdr1/pdr3 knockout yeast; score 100 = 6 SD above DMSO | activity score, % at 12 µM;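 active means lowest replicate activity score at least 50, where 100 means six control SD above control mean; inconclusive means lowest score under 50 but half or more replicates reach 50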;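 further: yeast exposed to compound for 9 h at 30 °C; higher score means more reporter readthrough which indicates perturbed polyadenylation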
# hgDAF-12 ag – H. glycines DAF-12 receptor agonists, primary screen, cell-based, luminescence, HEK293, GAL4 fusion, UAS-luciferase; activation, % at 6.8 µM; Nuclear hormone receptor DAF-12 (Heterodera glycines), GAL4 fusion; 370,000 compounds, 1.8% hits; HEK293 GAL4-hgDAF12 UAS-luciferase reporter, agonist luminescence; normalized to butyrate control;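 active means activation above a cutoff set at the mean of all screened compounds plus 3 SD, cut at about 10% in these data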
# ssDAF12 agonist – S. stercoralis DAF-12 nuclear receptor activators, primary screen, cell-based, luminescence, HEK293, GRIP1 co-expression, lit1-tk-luc; Nuclear hormone receptor DAF-12 (Strongyloides stercoralis); HEK293 ssDAF-12/GRIP1 lit1-tk-luc reporter; % of 3 µM dafachronic acid response; activation, % at 6.8 µM; 370,000 compounds, 1% hits;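 active means activation above the mean over all tested compounds plus 3 SD, cut at about 0.9% in these data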
# DAX1 inh-2 – DAX1 (NR0B1) inhibitors on StAR promoter, primary screen, cell-based, luminescence, SF-1 (NR5A1), full-length DAX-1; HEK293T StAR-luciferase reporter, SF-1/DAX-1 repression relief; inhibition, % at 6.8 µM; 370,000 compounds, 1.1% hits; AID 652010, 2013;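 active means inhibition above the mean over all tested compounds plus 3 SD, cut at about 3.6% in these data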;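 further: higher inhibition means more luminescence from relief of DAX-1 repression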
# hcDAF12 agonist – H. contortus DAF-12 nuclear receptor activators, primary screen, cell-based, luminescence, HEK293, lit1-tk-luc reporter | 370,000 compounds, 1.4% hits | activation, % at 6.8 µM | HEK293 hcDAF-12 lit1-tk-luc reporter; 0% DMSO, 100% Δ7-dafachronic acid;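 active means activation above the mean of all tested compounds plus 3 SD, cut at about 5.5% in these data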
# Numbers stand for hits; 0 = inactive; ? = inconclusive; - = no result given. Most compounds without a hit are left out; they make up all but 4.1% or so of the library.
SMILES,DAX1 inh-1,PolyA inh,hgDAF-12 ag,ssDAF12 agonist,DAX1 inh-2,hcDAF12 agonist
COC(=O)c1ccc(-c2nc3cc(Cl)c(N)cc3s2)cc1,0,0,11,0,0,0
CCOc1ccc2nc(NC(=O)NC3CCCCC3)sc2c1,0,0,0,0,0,0
Cc1ccc([N+](=O)[O-])c(OCc2ncc(Cl)n2C)c1,0,0,0,1.1,0,0
O=C(O)COc1ccc(Br)cc1/C=N\Nc1ccccn1,4.7,0,-,-,-,-
OCCCNc1ncnc2c1ncn2[C@H]1CN(Cc2ccc3c(c2)OCO3)C[C@@H](CO)O1,-,-,0,0,0,6.3
CC1OC(Nc2cccc3ccccc23)C(O)C(O)C1O (stereo not drawn),0,0,0,1.8,0,0
Cn1c2ccccc2c(=O)c2ccc(NCCc3cccs3)cc21,0,-,0,0,4.1,0
Nc1ccccc1C(=O)Nc1nccs1,0,0,0,0,0,0
Nc1cc[n+](CC(=O)c2ccccc2)cc1,0,0,0,0,0,0
CC(C)CC(=O)C1CCCN(C(=O)c2ccc3oc(Cc4ccccc4)nc3c2)C1 (stereo not drawn),0,0,0,0,0,0
Cc1ccc(CN2CCCCC(NC(=O)Cc3cccs3)C2=O)cc1 (stereo not drawn),-,-,0,0,0,0
CC(C)n1nnnc1SCC(=O)NCCc1ccccc1,0,0,0,0,0,0
O=C(NCc1cc(C(F)(F)F)cc(C(F)(F)F)c1)c1cc(-c2cc(F)ccc2OCC2CCCO2)n[nH]1 (stereo not drawn),-,-,0,0,0,0
O=C(NC(=O)c1ccccc1)Nc1ccccc1,0,0,12,1.3,0,6.2
CC1=CC(C)(C)N=C(NC#N)N1,0,0,0,1.0,0,0
C/C(CC(=O)NCc1ccc(F)cc1)=N\NC(N)=S,4.8,0,0,0,0,0
Cn1c(NCCc2ccncc2)nc2cc(-c3ccsc3)sc2c1=O,-,-,0,0,0,0
CC(C)=CC(=O)Nc1nc2ccc([N+](=O)[O-])cc2s1,0,0,13,0,0,0
